# Data from PubChem BioAssay AID1259313 (Sanford-Burnham Center for Chemical Genomics, 2017).
# Screen size: about 340,000 compounds; about 8,500 (2.5%) were called active. This is one part of a sample in which actives are shown more often than they occur.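 Rule for the calls: active = melting temperature shift of at least 10% of the positive control shift, at one fixed dose; inactive = the rest.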
# System: Glutamate receptor ionotropic, NMDA 3A (GRIN3A) ligand-binding domain
# Experiment: binders of NR3A ligand-binding domain, primary screen, biophysical, differential scanning fluorimetry, uHTS (AID 1259313)
# Settings: NR3A LBD differential scanning fluorimetry, at 25 µM, stronger effect = higher value, 0% = protein alone, 100% = glycine-bound protein
row,Compound,Tm shift relative to glycine control
1,Cc1ccc(NC(=O)Nc2cc(-c3ccccc3)nn2C)cc1Cl,47.8% (active)
2,Cc1ccc(NC(=O)COc2ccc(-n3ccnc3)cc2)cc1Cl,-10.8% (inactive)
3,C[C@@H]1C(c2ccc(F)cc2)=NN(c2ccc(Br)cc2)[C@H]1C(=O)N1CCOC1=O,7.36% (inactive)
4,Cc1nc2cc(C(F)(F)F)ccc2n1CCNc1nc(-c2cc(Cl)c(N)c(Cl)c2)cs1,-2.53% (inactive)
5,N#C/C(=C(/O)COC(=O)COc1ccc(Cl)cc1)c1nc2ccccc2[nH]1,7.42% (inactive)
6,O=C(O)CC(Cc1ccccc1)C(=O)Nc1ccc([N+](=O)[O-])cc1 (stereo unspecified),-4.38% (inactive)
7,COc1ccc(/C=C/C(=O)c2ccc(NS(=O)(=O)c3ccc(C)cc3)cc2)cc1O,24.6% (active)
8,Cc1ccc(-c2nn(-c3ccccc3)cc2C(=O)Nc2cccc(S(=O)(=O)N3CCOCC3)c2)cc1,10.7% (active)
9,Cc1ccc(N(CC(=O)Nc2cc(C)cc(C)c2)S(=O)(=O)c2cccc3nonc23)cc1,-1.49% (inactive)
10,Cc1cccc(Nc2nc(NCCO)nc(N3CCCC3)n2)c1,-4.68% (inactive)
11,CCCC(=O)Nc1nc2ccc(NC(=O)c3c(F)c(F)c(OC)c(F)c3F)cc2s1,17.1% (active)
12,CCc1ccc(NC(=O)C(C)OC(=O)/C=C/c2cccc([N+](=O)[O-])c2)cc1 (stereo unspecified),0.39% (inactive)
13,O=C(O)c1ccc(NC(=O)c2cn(-c3ccccc3)nc2-c2ccc(Cl)cc2)cc1,12% (active)
14,NS(=O)(=O)c1ccc(NC(=S)NC(=O)c2cccc(Br)c2)cc1,-9.81% (inactive)
15,CCOc1ccc(NC(=O)c2ccc(NC(=O)CN3C(=O)C(=O)N(CC(C)C)C3=O)cc2)cc1,28.5% (active)
16,COc1cc(/C=N/NC(=O)CCc2n[nH]c(=O)[nH]c2=O)ccc1O,0.39% (inactive)
17,COc1cccc(NC(=O)CN(C)C(=O)/C=C/c2cc(OC)ccc2OC)c1,-3.12% (inactive)
18,CCC(=O)c1cn(CCOc2ccccc2OC)c2ccccc12,2.85% (inactive)
19,O=C(NCCCn1ccnc1)c1cc(-c2ccccc2)on1,1.42% (inactive)
20,O=C(NCCCN1CCOCC1)c1cn(-c2ccccc2)nc1-c1ccc(F)cc1,-0.58% (inactive)
21,CCCn1nc(C(=O)Nc2ccc3nc(C)sc3c2)c2ccccc2c1=O,-1.69% (inactive)
22,CO[C@@H]1[C@@H](OC(N)=O)[C@@H](O)C(Oc2ccc3c(O)c(NC(=O)c4ccc(O)c(CC=C(C)C)c4)c(=O)oc3c2C)OC1(C)C (stereo partly specified),-12.2% (inactive)
23,Cc1cc(Cl)c2oc(C(=O)NC(C)c3ccncn3)c(C)c2c1 (stereo unspecified),-2.04% (inactive)

row,Compound,Tm shift relative to glycine control
1,Clc1ccc(Cc2nnc(-c3cccs3)o2)cc1,-0.55% (inactive)
2,COc1ccc(NS(=O)(=O)c2ccc(C)c(C(=O)NNC(=O)c3csc(N4CCOCC4)n3)c2)cc1,0.91% (inactive)
3,O=C(O)/C=C\C(=O)Nc1ccc(OCc2ccccc2)cc1,-0.88% (inactive)
4,Cc1ccc(C(=O)COC(=O)CCN2C(=O)C3C4CCC(C4)C3C2=O)cc1C (stereo unspecified),1.5% (inactive)
5,CCOc1cc(C=NNC(=O)CCCC(=O)NN=Cc2ccc(O)c(OCC)c2)ccc1O,1.26% (inactive)
6,O=C(Nc1ccnn1C1CCN(Cc2cccc(OCCO)c2)CC1)C1CCCC1,0.6% (inactive)
7,NC(=O)Cc1ccc2sc(-c3ccccc3)nc2c1,-2.6% (inactive)
8,COc1ccc(S(=O)(=O)NNC(=O)Nc2ccc(C)cc2)c(OC)c1,-2.73% (inactive)
9,COc1ccccc1N1CCN(c2ncnc3sc(C)c(-c4ccccc4)c23)CC1,1.26% (inactive)
10,Cc1cc(C)cc(OCC(=O)NNC(=O)c2cc3ccccc3oc2=O)c1,2.22% (inactive)
11,CN(CC(=O)Nc1cccc(F)c1)C(=O)CC1CCCC1,2.89% (inactive)
12,NC(=O)C(Cc1ccccc1)NC(=O)C12CC3CC(CC(C3)C1)C2 (stereo unspecified),1.38% (inactive)
13,O=C(NNC(=S)NC(=O)c1cn(-c2ccccc2)nc1-c1ccccc1)c1ccncc1,-4.35% (inactive)
14,Cc1cc(Cl)ccc1N1C(=O)CC(SCCC(=O)O)C1=O (stereo unspecified),2.57% (inactive)
15,COc1ccc(C(=O)N2CCC(C(=O)Nc3cccc(C)c3)CC2)cc1OC,-0.09% (inactive)
16,CCc1ccc(CNC(=O)C2CCN(c3nnc(C)c4c(C)n(-c5ccc(C)cc5)nc34)CC2)cc1,-2.58% (inactive)
17,CNC(=O)c1[nH]cnc1C(=O)N[C@@H](CC(C)C)C(=O)OCc1ccccc1,-3.33% (inactive)
18,Cn1c(C(=O)OC(C(=O)NC2CCCCC2)c2ccccn2)cc2sccc21 (stereo unspecified),-2.22% (inactive)
19,O=C(NCc1ccc2c(c1)OCO2)C12CC3CC(CC(C3)C1)C2,-0.27% (inactive)
20,Cc1cc(C)c(C#N)c(SCS(=O)c2ccc(C(C)(C)C)cc2)n1 (stereo unspecified),1.37% (inactive)
21,COc1ccc(CCNC(=O)COC(=O)c2ccc[nH]c2=O)cc1,-2.27% (inactive)
22,Cc1ccc(Oc2cc(NC(=O)CCCn3nc(C)c([N+](=O)[O-])c3C)cc([N+](=O)[O-])c2)cc1,14.9% (active)
23,C=CCN1C(=O)C(O)(CC(=O)c2ccc(Cl)cc2)c2ccccc21 (stereo unspecified),-2.1% (inactive)

row,Compound,Tm shift relative to glycine control
1,Cc1ccccc1NC(=O)CSc1nc2ccc(Nc3nc(N4CCOCC4)nc(N4CCOCC4)n3)cc2s1,-1.11% (inactive)
2,COc1ccc(/C=C/CN2CCCC(C(=O)c3cc(F)ccc3F)C2)cc1 (stereo unspecified),-1.5% (inactive)
3,O=C(NCCOc1ccccc1Cl)C(=O)Nc1ccccc1,-4.63% (inactive)
4,O=C(NCc1csc(-c2cccs2)n1)C1CC1,0.25% (inactive)
5,COc1ccc(C(C(O)C(=O)c2c[nH]c3ccccc23)N2CCN(c3ccccc3)CC2)cc1 (stereo unspecified),-1.26% (inactive)
6,COc1ccc2oc(=O)cc(-c3cc4ccccc4o3)c2c1,-4.08% (inactive)
7,COc1ccc(NC(=O)COC(=O)CNC(=O)C2CCCCC2)cc1,-0.45% (inactive)
8,COc1ccc2c(c1)OC(O)(C(F)(F)C(F)F)CC2=O (stereo unspecified),-0.91% (inactive)
9,CCOC(=O)c1cc2cc(-c3c(C(=O)OCC)oc4cc(O)cc(O)c4c3=O)ccc2o1,22.4% (active)
10,O=C(O)c1ccc2c(c1)C(=O)N(NC(=O)c1ccc(O)cc1)C2=O,0.18% (inactive)
11,O=C(NN1C(=O)C2C3C=CC(O3)C2C1=O)c1ccccc1 (stereo unspecified),-2.22% (inactive)
12,Nc1nonc1-n1nnc(C(=O)N/N=C/c2c[nH]c3ccccc23)c1-c1ccccc1,31.6% (active)
13,O=C(Nc1ccc2c(c1)OCO2)c1sc2cc(Cl)ccc2c1Cl,2.38% (inactive)
14,CSc1ccc(/C=N/NC(=O)c2cccc(Cl)c2)cc1,19.1% (active)
15,Cc1ccc(-c2cn(S(=O)(=O)c3cccc([N+](=O)[O-])c3)nc2N)cc1,23.9% (active)
16,Cc1ccc(NC(=O)O/N=C/c2cccc([N+](=O)[O-])c2)cc1,15.8% (active)
17,O=C(CCS(=O)(=O)c1ccc(Br)cc1)NCCc1ccc(Cl)cc1,0.18% (inactive)
18,N#CC1(Nc2ccc(-c3ccc(Cl)cc3)cc2)CCCC1,20.4% (active)
19,COc1ccc(NC(=O)N2CCCC2C(=O)NCc2ccccc2Cl)cc1 (stereo unspecified),-2.42% (inactive)
20,COc1ccc(OC)c(NC(=O)C2CCCN2S(=O)(=O)c2cccc3nsnc23)c1 (stereo unspecified),13.4% (active)
21,CCn1c(=S)sc2c(=O)n(CC(=O)Nc3ccc(OC)cc3)c(C)nc21,-1.05% (inactive)
22,O=S(=O)(Nc1ccccc1Cl)c1cccc2nsnc12,-0.29% (inactive)
23,Cc1ccc(-n2ncc3c(N4CCN(c5ccc(F)cc5)CC4)ncnc32)c(C)c1,10.6% (active)

row,Compound,Tm shift relative to glycine control
1,Cc1[nH]n(C(N)=S)c(=O)c1N=Nc1ccc(Cl)cc1Cl,15% (active)
2,O=C(NCc1ccccc1)c1ccc(S(=O)(=O)Nc2cccc(C(F)(F)F)c2)cc1,8.53% (inactive)
3,CCC(Oc1ccccc1C)C(=O)Nc1ccc(S(=O)(=O)Nc2cc(C)on2)cc1 (stereo unspecified),3.83% (inactive)
4,Cc1csc(=O)n1CCC(=O)OCC(=O)NNC(=O)c1ccc(Br)cc1,-0.85% (inactive)
5,O=C(/C=C/c1ccco1)Nc1ccc(Oc2ccccc2)cc1,2.36% (inactive)
6,CC(C)c1c(C(=O)N/N=C/c2ccccc2C(=O)O)nnn1-c1nonc1N,-7.76% (inactive)
7,COc1ccc(Br)cc1CN(C)CC(=O)Nc1cc([N+](=O)[O-])ccc1OC,-12.7% (inactive)
8,COc1cccc(NC(=O)CSc2nnc(-c3cccnc3)o2)c1,-0.43% (inactive)
9,O=C(Nc1ccccc1-c1ccccc1)c1cccs1,-0.76% (inactive)
10,CCOC(=O)c1ccc(-n2c(CCC(=O)O)ccc2-c2ccccc2)cc1,0.18% (inactive)
11,O=C1NC(c2ccc(-c3ccccc3[N+](=O)[O-])o2)C(C(=O)c2ccc(Cl)cc2)C(O)(C(F)(F)F)N1 (stereo unspecified),-17.2% (inactive)
12,O=C(Nc1nnc(COc2ccccc2)s1)Nc1ccccc1F,1.33% (inactive)
13,N#CCC(=O)N/N=C/c1cn(Cc2ccc3ccccc3c2)c2ccccc12,8.21% (inactive)
14,Cc1cc(Cl)ccc1OCCCC(=O)NCc1ccccn1,-3.24% (inactive)
15,CCC(CC)NC(=O)CSc1nnc(-c2c[nH]c3ccccc23)o1,1.71% (inactive)
16,Cc1ccc(C)c(C(=O)N2CCC(n3nccc3NC(=O)C3CC3)CC2)c1,0.44% (inactive)
17,CCC(=O)Nc1sc(C(=O)Nc2ccccc2)c(C)c1C(=O)OC,2.03% (inactive)
18,CNC(=S)N1CCC(NC(=O)C(Cc2ccc(F)cc2)NC(C)=O)CC1 (stereo unspecified),-1.22% (inactive)
19,S=c1[nH]nc(-c2cccs2)n1/N=C/c1cccs1,0.68% (inactive)
20,CSc1ccc(Cl)c(C(=O)OCC(=O)N2CC(C)OC(C)C2)c1 (stereo unspecified),1.12% (inactive)
21,O=C(COc1ccc([N+](=O)[O-])cc1)Nc1cccc(C(=O)Nc2ccccc2C(=O)O)c1,10.6% (active)
22,Cc1c(Cl)cccc1NC(=O)CSc1ccc(-c2cccnc2)nn1,0.4% (inactive)
